High-throughput results (PubChem)
Hits are enriched below; roughly 7.3% of the tested compounds scored in any of these assays.
HCMV antiviral = inhibitors of human cytomegalovirus. hit rate 4.5% among 410,000. HFF cells, HCMV-luciferase reporter, 72 h; stronger effect = lower value. AID 1259415. activity change, negative = inhibition, % at 57.5 µM; in the data active means activity change below about -60%; inconclusive means no clear call, values can overlap the other calls; inactive means above about -39%
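After 16 h attachment at 37C, HFF cells received test compound and HCMV-luciferase (1 PFU/cell); reporter luminescence read 72 h later, data normalized against buffer-only and known inhibitor Salinomycin.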
HCV inhibitor = inhibitors of hepatitis C virus infection | Huh7.5.1 HCVcc-Cre infection, luciferase reporter, 44 h | Potency, µM (titrated, usually from 41.8 µM), usual class: inhibitors | hit rate 3.4% among 340,000; active means well fitted inhibition curve with a large enough effect; inconclusive means small, poorly fitted or top-dose-only effect, or another doubt; inactive means no such curve, though single readings can be large or run the other way
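HCVcc-Cre virus at an moi near 0.5 was added right after compound to cells cultured 4 h from seeding (1,000 cells/well). Luciferase activity was determined 44 h later, 15 min after substrate addition at RT.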
Vaccinia Venus = inhibitors of vaccinia virus (Venus reporter). Vaccinia virus Venus reporter expression, fluorescence. hit rate 0.46% among 330,000. Potency, µM (top dose mostly 36.5 µM), usual class: inhibitors; calls by dose curve; tested in A549 cells; further: nearly all actives have a fitted effect of over 30% in size
FMDV inh = antivirals against foot and mouth disease virus; FMDV antiviral cell-based qHTS; Potency, µM (doses to about 57.9 µM), actives largely listed as inhibitors; hit rate 1.2% among 410,000; AID 1159524; calls by dose curve; tested in HEK293T cells; further: read-out not given here; nearly all actives have a fitted effect of over 45% in size
VACV mCherry inh = vaccinia inhibition (mCherry reporter); Potency, µM (titrated, usually from 36.5 µM), most hits filed as inhibitors; AID 720579; Vaccinia virus mCherry reporter infection, fluorescence; hit rate 0.63% among 310,000; calls by dose curve; tested in A549 cells; further: nearly all actives have a fitted effect of over 35% in size
Large screens that a line does not name were inactive.

COc1ccccc1NCCC(=O)OCC(=O)NC1CC1	HCMV antiviral -83.1 (no result: Vaccinia Venus, VACV mCherry inh)
O=S(=O)(NCc1ccncc1)c1ccc(F)c(F)c1	HCMV antiviral inconclusive, FMDV inh inconclusive, VACV mCherry inh inconclusive (no result: HCV inhibitor)
Cc1ccc(-n2cnc3cc(C(=O)NCc4ccccc4Cl)ccc32)c(C)c1	none (no result: HCV inhibitor)
O=C(c1cnccn1)N1CCC[C@@]2(CCN(c3ccncc3)C2)C1	none (no result: HCMV antiviral, HCV inhibitor, Vaccinia Venus, VACV mCherry inh)
O=C(C[n+]1cc(-c2ccccc2)n2c1CCC2)Nc1nc(-c2ccc(F)cc2)cs1	HCV inhibitor 0.71µM
COc1cccc(C(C)(O)c2nc(-c3cccc(NC(C)=O)c3)cs2)c1 (centres undefined)	none (no result: HCV inhibitor)
CCOC(=O)c1c(NC(=O)/C=C/C(=O)O)sc(C)c1-c1ccc(C)c(C)c1	FMDV inh 32µM (no result: Vaccinia Venus, VACV mCherry inh)
CCOC(=O)c1c[nH]c(=S)n(-c2ccccc2)c1=O	none
Cc1ccccc1C(=O)NNC(=O)C1CC(=O)N(Cc2ccccc2)C1 (centres undefined)	none
CCOC(=O)N1CCN(C(=O)CSc2nc3nc(C)cc(C)n3n2)CC1	none
COc1ccc(C(c2nnnn2-c2c(C)cccc2C)N2CCC(n3c(=O)[nH]c4ccccc43)CC2)cc1 (centres undefined)	HCMV antiviral -69, FMDV inh inconclusive (no result: HCV inhibitor)
O=[N+]([O-])c1ccc(SCc2ccco2)cc1N1CCOCC1	none
CC(C)(CNC(=O)c1cccs1)N1CCOCC1	none (no result: Vaccinia Venus, VACV mCherry inh)
O=[N+]([O-])c1cccnc1Sc1ccc(Cl)cc1	none
Cc1ccc(S(=O)(=O)N2CCOCC2)cc1C(=O)N1CCN(c2ccc(C(F)(F)F)cn2)CC1	HCMV antiviral -76.3, HCV inhibitor 10µM, FMDV inh inconclusive
O=C(CSc1ccsc1[N+](=O)[O-])N1CCCCCC1	HCMV antiviral -72.2 (no result: Vaccinia Venus, VACV mCherry inh)
COc1ccc2c(c1)-c1c(ssc1=S)C(C)(C)N2	HCMV antiviral -89, HCV inhibitor inconclusive (no result: FMDV inh)
COc1cc(OC)cc(C(=O)Nc2cccc(C(C)=O)c2)c1	none (no result: Vaccinia Venus, VACV mCherry inh)
Oc1ccc(/C=N\Nc2nncc(-c3ccccc3)n2)cc1	HCMV antiviral -65.6, HCV inhibitor inconclusive, VACV mCherry inh inconclusive
COc1cccc2c1C(=O)c1c(O)c3c(c(O)c1C2=O)C[C@@](O)(C(=O)CO)C[C@@H]3OC1CC(N)C(O)C(C)O1 (some centres undefined)	HCMV antiviral -99.3, HCV inhibitor 1µM
Cc1cc(Nc2cccc(C(F)(F)F)c2)nc2ccc(NC(=O)c3ccc(N(C)C)cc3)cc12	Vaccinia Venus inconclusive, VACV mCherry inh inconclusive (no result: HCV inhibitor)
CC(C)OC(=O)C1CC(C)(O)C(=O)C(C(=O)OC(C)C)C1c1ccc([N+](=O)[O-])cc1 (centres undefined)	HCMV antiviral -64.3, FMDV inh inconclusive, VACV mCherry inh inconclusive
CCC12C(=O)C(CC)(C(c3ccccc3)=C1c1ccccc1)[C@@H]1C(=O)N(c3ccccc3)C(=O)C12 (some centres undefined)	HCMV antiviral -60.6, HCV inhibitor 14.1µM
O=[N+]([O-])c1ccc2nc(NN=Cc3ccc(O)cc3)sc2c1	HCMV antiviral -62, Vaccinia Venus inconclusive, VACV mCherry inh 3.2µM
Cc1ccccc1Cn1c(C)c(C(=O)N(C)Cc2ccc(F)cc2)sc1=O	HCMV antiviral -60 (no result: HCV inhibitor)
COc1cc(S(=O)(=O)NCc2ccncc2)ccc1Br	HCMV antiviral -70, HCV inhibitor inconclusive
CCOc1ccc(NC(=O)C(=O)NCCN2CCN(S(=O)(=O)c3ccc(C)cc3)CC2)cc1	none
Cc1cc(F)ccc1S(=O)(=O)Nc1ccccc1C(=O)Nc1ccccc1-c1nc2ccccc2[nH]1	HCV inhibitor 7.9µM, Vaccinia Venus inconclusive, VACV mCherry inh inconclusive (no result: HCMV antiviral)
Cc1ccc(-c2cc(-c3ccccc3)[nH]c(=S)c2C#N)cc1	none
CN(C)c1ccc(/C=C(\C#N)c2ccccn2)cc1	HCMV antiviral -83.8, HCV inhibitor inconclusive, FMDV inh inconclusive
CCOC(=O)C(=Cc1cc(=O)c(OC)co1)C(=O)OCC	HCMV antiviral -84, HCV inhibitor 10µM, FMDV inh 8.9µM (no result: Vaccinia Venus, VACV mCherry inh)
O=C(CN1C(=O)NC2(CCCC2)C1=O)Nc1nc(-c2ccc(F)cc2)cs1	HCV inhibitor 13µM, FMDV inh inconclusive (no result: Vaccinia Venus, VACV mCherry inh)
CCC(=O)N(CCC(c1ccc(C)cc1)c1ccco1)Cc1ccco1 (centres undefined)	HCV inhibitor 11.2µM
O=C(Nc1ccc(F)cc1F)c1ccc2nc(N3CCOCC3)sc2c1	HCV inhibitor 12.6µM
CCC1Nc2ncnc(N3CCN(c4ccccc4)CC3)c2N(Cc2ccc(OC)cc2)C1=O (centres undefined)	HCV inhibitor 2.82µM
CC(=O)OCC12CC(OC(=O)CC(C)C)C(C)=CC1OC1C(O)C(OC(C)=O)C2(C)C12CO2 (centres undefined)	HCMV antiviral -97 (no result: HCV inhibitor, Vaccinia Venus, FMDV inh, VACV mCherry inh)
